Source: PubChem BioAssay (Center for Chemical Genomics, University of Michigan)
Dicer processing – blocks human Dicer maturation of pre-miR-21; AID 1347074; cat-ELCCA pre-miR-21 Dicer processing, chemiluminescence; hits give high values; Q9UPY3; 6% of 47,000 active; z-score at 25 µM; in the data active = z-score above about 3, passing the limit was not always enough;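 note: plate controls were vehicle for no effect and no enzyme for full effect; higher signal means more uncleaved substrate so more Dicer inhibition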
The depositor's hits bear a star. The entries come from a sample that favours hits as a whole.

SMILES	Dicer processing
C#CCOc1ccc(C2CC(=O)Nc3n[nH]c(-c4ccc(Cl)cc4)c32)cc1 (configuration not stated)	2.49
CCC(C)C(=O)Nc1ncc2c(n1)CC(c1ccc(C(C)C)cc1)CC2=O (configuration not stated)	0.71
O=c1c2ccccc2[nH]c(=S)n1CC1CC1	2.25
COc1cc(C2c3c(oc4ccccc4c3=O)C(=O)N2c2nccs2)cc(Br)c1O (configuration not stated)	-1.01
COc1cc(OCc2ccccc2)ccc1CN1CCCc2cc(C)ccc21	0.38
O=c1c2cnn(-c3ccccc3)c2nnn1/N=C/c1ccc([N+](=O)[O-])cc1	3.28*
N/C(=N\S(=O)(=O)c1cc(Cl)sc1Cl)c1ccncc1	1.03
N#CNC(=NC1CCCCC1)NC1CCCCC1	0.8
FC(F)(F)c1[nH]ncc1-c1nnnn1-c1ccc(Cl)cc1	4.75*
CSc1sc(C#N)c2c1C(=O)CC(c1ccccc1)C2 (configuration not stated)	9.72
COc1ccc2cc(-c3ccn[nH]3)ccc2c1	-1.14
O=C(CCCN1CCN(c2ccccn2)CC1)c1ccc(F)cc1	1.25
COc1ccc(Nc2ccnc3ccccc23)cc1	3.59*
CCOC(=O)c1c(SC)nc2c(C(F)(F)F)cccc2c1N1CCOCC1	-0.09
O=S(=O)(c1ccccc1)n1nc(-c2ccccc2)nc1NCc1ccccc1	1.48
O=C(NNc1c(Cl)cccc1Cl)c1sccc1Cl	2.98
O=C1c2cccc3cccc(c23)C(=O)N1c1ccccc1	0.9
CSc1nc(NC(=O)NS(=O)(=O)Oc2ccc(Cl)cc2Cl)nc(-c2cccnc2)n1	0.01
Cc1ccc(-c2nnc(NCc3ccccc3)c3ccccc23)cc1S(=O)(=O)NCCO	0.06
Cc1ccc(-c2cc3ccccc3[nH]2)cc1	15.9*
C(=N\Nc1nnc2c(n1)[nH]c1ccccc12)/c1ccc2c(c1)OCO2	-0.7
O=C(Oc1c(Br)cc(C(F)(F)F)cc1[N+](=O)[O-])c1ccccc1Cl	-0.27
CC(C)(C)c1cc2nc(C(F)(F)F)cc(N3CCN(/C=C(\C#N)S(=O)(=O)c4cccs4)CC3)n2n1	-0.61
Cc1ccc(C(=O)C2CCN(C(=S)Nc3cccc(Cl)c3)CC2)cc1	0.79
CCN1CCN(c2nc3c(c(=O)n(C)c(=O)n3C)n2Cc2ccc(Br)cc2)CC1	-0.34
SMILES	Dicer processing
O=C(CSc1nc(C(F)(F)F)cc(=O)[nH]1)c1ccc(Cl)cc1	-1.17
COc1ccc(C2N(S(=O)(=O)c3ccccc3)CCN2S(=O)(=O)c2ccccc2)cc1	-1.72
O=S(=O)(c1cccc(-c2cn3cc(Cl)ccc3n2)c1)N1CCCC1	-0.45
O=c1sc2ccccc2c(N2CCN(c3ccccc3)CC2)c1[N+](=O)[O-]	0.84
C=CCOc1ccc(C(Nc2ccccn2)c2ccc3ccc(C)nc3c2O)cc1 (configuration not stated)	0.31
Nc1cc(=O)n(Cc2ccccc2)c(=O)n1-c1ccccc1	0.82
CCOc1ccc2c(c1)C(=O)c1cc(O)ccc1-2	1.01
Cc1ccc(C(=O)c2cc(Cl)cc(Cl)c2)c(C)c1	-3.2
C=CCN1C(=O)C(O)(CC(=O)c2ccc(OC)cc2)c2ccccc21 (configuration not stated)	27.4
COc1ccccc1C1CCN(c2ccc(/C=C/C(=O)Nc3ccccc3)cc2[N+](=O)[O-])CC1	0.86
Cc1csc(NC(=O)C(F)(F)F)c1C#N	-1.65
Cc1cc(=O)[nH]c(SCc2ccccc2Cl)n1	2.52
Cc1ccc2nc(-c3ccc(N)cc3)oc2c1	0.3
CC(C)(CC(=O)O)CC(=O)NCc1csc2ccccc12	4.45*
Cc1ccc(O)c(C(=O)NNC(=S)Nc2ccccc2C(F)(F)F)c1	5.37
N#Cc1c(Nc2ccccc2)[nH]c(=O)[nH]c1=O	-0.54
C=CCn1c(SCC(=O)Nc2ccc(Cl)cc2)nnc1-c1cccs1	0.46
CC(=O)C1=NN(c2ccc(Cl)cc2)C2(SCC(=O)N2c2ccccc2)S1 (configuration not stated)	0.16
Fc1ccc(-n2nnnc2-c2cnn(-c3ccccc3Cl)c2C(F)(F)F)cc1	-1.58
CCOC(=O)C1=C(C)NC2=C(C(=O)CCC2)C1c1ccncc1 (configuration not stated)	-1.05
S=c1[nH]nc(-c2cccc3ccccc23)n1-c1ccccc1	-0.04
Cc1c(CCC(C)C)c(-n2ccnc2)n2c(nc3ccccc32)c1C#N	3.46*
CC(=O)Nc1cc2cc(-n3cccc3)ccc2oc1=O	-0.75
Cc1nc2ccccn2c1-c1csc(Nc2ccc(S(N)(=O)=O)cc2)n1	4.29*
COc1ccc(C(=O)/C=C/Oc2ccc(Cl)cc2)cc1	4.36*
SMILES	Dicer processing
COc1cccc(C(=O)CC2(O)C(=O)N(Cc3ccccc3)c3ccc(Br)cc32)c1 (configuration not stated)	0.23
COc1ccc(-c2nnc3c4ccccc4c(C)nn23)cc1S(=O)(=O)NC(C)C	5.04*
CCC(=O)Nc1cc(C(C)(C)C)on1	-0.77
COc1ccc(C2c3c(oc4cc(C)c(C)cc4c3=O)C(=O)N2c2ccc(C)cn2)cc1OC (configuration not stated)	0.71
O=C(O)CSCC(=O)Nc1cccc2c1CCCC2	-2.31
Cn1c(=O)[nH]c(=O)c2c1nc(NCc1ccco1)n2CC(O)COc1ccccc1 (configuration not stated)	-1.62
CCCN1C(=O)C2(/C(=C(/O)c3ccc(C)c(F)c3)C(=O)C(=O)N2CCCOC)c2ccccc21 (configuration not stated)	1.04
COc1ccccc1OCCn1cc(C(=O)O)c2ccccc21	-0.73
CCOC(=O)c1c(O)c2ccccc2n(C)c1=O	0.14
FC(F)(F)Oc1ccccc1NCn1nnc2ccccc21	3.58*
CN(C)c1ccc(-c2nc3n(n2)C(c2ccc(Cl)cc2)C2=C(CC(C)(C)CC2=O)N3)cc1 (configuration not stated)	3.58*
COc1cc(/C=C(\C#N)C(N)=O)ccc1O	-0.5
CCCSC(=NCC)Nc1c(C)cccc1C	0.82
COc1cc2cc(OS(=O)(=O)c3cc([N+](=O)[O-])ccc3C)nc(C)c2cc1OC	0.88
Cc1c(CC(=S)N2CCOCC2)sc2ccccc12	-0.68
Cc1ccc(NC2=C(Cl)C(=O)OC2C(C(N)=O)C(N)=O)cc1 (configuration not stated)	0.29
NC(=O)C1(N2CCCCC2)CCN(C2CC(=O)N(c3ccccc3Cl)C2=O)CC1 (configuration not stated)	-1.5
CCCCOCC1CC2(CC(C)(c3csc(N)n3)OC2=O)C(=O)O1 (configuration not stated)	-0.37
COC(=O)CSc1nc(C)cc(Oc2ccccc2)n1	3.73*
Cc1onc(-c2c(Cl)cccc2Cl)c1C(=O)Oc1ccc(F)cc1Cl	1.28
CCc1ccc(C2Nc3cccc4cccc(c34)N2)cc1	0.54
CC1CN(CCc2ccccc2)c2nc3c(c(=O)n(CC(=O)O)c(=O)n3C)n2C1 (configuration not stated)	1.31
CCOc1ccc(/C(O)=C2\C(=O)C(=O)N(c3nccs3)C2c2ccc(C)cc2)cc1 (configuration not stated)	0.97
O=[N+]([O-])c1cc(C(F)(F)F)ccc1Sc1ccc(C(F)(F)F)cn1	-0.36
CCN(CC)C(=O)C1Sc2nnc(C)n2NC1c1ccc(Cl)cc1 (configuration not stated)	-0.19
Cc1ccccc1NC(=S)N1CC(C)OC(C)C1 (configuration not stated)	-1.1
Cc1cc(C)nc(N2N=C(C(C)C)CC2=O)n1	-5.92
COc1ccc(NC(=S)NCCCC2C=NNC2=O)cc1 (configuration not stated)	0.41
